TDP1 cell noCPT = qHTS for Inhibitors of human tyrosyl-DNA phosphodiesterase 1 (TDP1): qHTS in cells in absence of CPT; DT40 Tdp1-/- hTDP1 cells, no CPT, ATP luminescence, 48 h; Potency, µM (highest dose often 46.2 µM), inactives show at the top dose activity change, negative = growth inhibition, hits mostly inhibitors; hit rate 15% among 420,000; further: potency means the concentration at half of the fitted maximal effect; nearly all actives have a fitted effect of over 55% in size
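No-CPT arm: Tdp1-/-;hTDP1 DT40 cells (400/well) plus compounds, incubated ≥48 hr at 37 °C. Readout CellTiter-Glo luminescence.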
IL-1B inflam inh = qHTS for Inhibitors of Inflammasome Signaling: IL-1-beta AlphaLISA Primary Screen; THP-1 LPS/ATP IL-1B secretion, AlphaLISA, 16 h; stronger effect = lower value; hit rate 4.7% among 360,000; activity change, % at 57.5 µM; in the data active means activity change below about -50%; inconclusive means mostly about -30% to -49%
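THP-1 cells pretreated 1 hr with compounds (up to 57.5 uM final), then stimulated with LPS (250 ng/mL final) plus ATP (1.25 mM final); secreted IL-1B measured by AlphaLISA after 16 hr, decreased signal indicating inhibition.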
TDP1 cell CPT = qHTS for Inhibitors of human tyrosyl-DNA phosphodiesterase 1 (TDP1): qHTS in cells in presence of CPT | hit rate 12% among 420,000 | chicken DT40 Tdp1-/-;hTDP1 cells + 20 nM CPT, ATP luminescence, 48 h | AID 686979, 2013 | Potency, µM (highest dose often 46.2 µM), for the others: at the top dose activity change, negative = growth inhibition, most hits filed as inhibitors; further: potency means the concentration at half of the fitted maximal effect; nearly all actives have a fitted effect of over 55% in size
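Chicken DT40 Tdp1-/- cells complemented with human TDP1, 400 cells/well, exposed to compounds plus 20 nM camptothecin for at least 48 h at 37 C; viability read as ATP content by CellTiter-Glo luminescence.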
LDHA inh = qHTS assay for inhibitors of human lactate dehydrogenase; L-lactate dehydrogenase A chain (Homo sapiens), P00338; purified LDHA, NADH/diaphorase-resazurin fluorescence; stronger effect = lower value; activity change, % (values are at about 110 or 230 µM); hit rate 0.15% among 480,000; AID 1347041, 2019; in the data active means activity change below about -30%; inconclusive means mostly about -25% to -30%;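 further: plate controls were DMSO wells for no effect and wells without enzyme for full effect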
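Human LDH5 at 2 nM final in Tris HCl pH 7.4 with 0.06 mM NADH and 0.2 mM pyruvate, reacted 5 minutes at room temperature. Remaining NADH coupled via diaphorase/resazurin; resorufin fluorescence read at 0 and 20 minutes, normalized to enzyme-free and DMSO wells.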
Gal4-VP16 FLuc = VP16 counterscreen qHTS for inhibitors of ROR gamma transcriptional activity; Drosophila S2 Gal4-VP16 UAS-luciferase, luminescence, 20 h; Potency, µM (top dose mostly 53.6 µM), without a hit: top-dose activity, negative = inhibition, most hits filed as inhibitors; hit rate 3.5% among 310,000; AID 2546, 2010;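 further: Gal4-VP16 expression switched on by copper sulfate through the metallothionein promoter; potency means the concentration at half of the fitted maximal effect; nearly all actives have a fitted effect of over 50% in size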
RORg inh = qHTS for inhibitors of ROR gamma transcriptional activity | Nuclear receptor ROR-gamma (Mus musculus), P51450 | Drosophila S2 Gal4-RORgamma UAS-luciferase reporter, 20 h | Potency, µM (highest dose often 53.6 µM), for the others: at the top dose activity change, negative = inhibition, usual class: inhibitors | hit rate 5.4% among 310,000; further: potency means the concentration at half of the fitted maximal effect; nearly all actives have a fitted effect of over 60% in size
Target sequence (P51450 whole entry, looked up, the tested form may be a part): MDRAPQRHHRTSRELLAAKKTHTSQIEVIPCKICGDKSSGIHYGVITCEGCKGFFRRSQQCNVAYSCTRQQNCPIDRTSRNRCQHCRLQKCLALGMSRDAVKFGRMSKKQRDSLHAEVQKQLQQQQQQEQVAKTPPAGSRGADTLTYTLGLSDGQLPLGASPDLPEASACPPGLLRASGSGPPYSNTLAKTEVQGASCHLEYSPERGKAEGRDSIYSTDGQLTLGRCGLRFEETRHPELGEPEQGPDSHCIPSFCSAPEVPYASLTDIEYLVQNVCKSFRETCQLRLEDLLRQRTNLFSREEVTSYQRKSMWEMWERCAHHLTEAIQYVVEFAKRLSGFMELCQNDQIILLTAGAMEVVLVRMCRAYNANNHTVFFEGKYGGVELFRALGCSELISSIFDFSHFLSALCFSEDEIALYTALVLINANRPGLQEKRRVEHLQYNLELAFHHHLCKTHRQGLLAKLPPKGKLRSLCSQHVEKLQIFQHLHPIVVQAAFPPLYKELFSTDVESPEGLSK
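Drosophila Schneider cells stably carrying a metallothionein-driven Gal4 DBD–ROR gamma fusion and a UAS-Photinus luciferase reporter were exposed to compound for 1 hr, then induced with copper sulfate (700 uM final) for 20 hr at ambient temperature before luminescence reading.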
Starred values were filed as active, the others as inactive; i = inactive; ? = inconclusive; . = not tested or not shown. In the library only some 18% were active in any assay of this set; here they are far more common. Unless noted, the call rests on the fitted dose curve; in most records, active means well fitted curve in the direction sought with a large enough effect; inconclusive means small, poorly fitted or top-dose-only effect, or another doubt; inactive means no such curve, though single readings can be large; an effect the other way counts as inactive or inconclusive. Unless noted, on the % scale 0 is the no-effect control and ±100 the full control effect.

SMILES | TDP1 cell noCPT | IL-1B inflam inh | TDP1 cell CPT | LDHA inh | Gal4-VP16 FLuc | RORg inh
COc1cccc(C(=O)C(=O)N2CCN(C(=O)OCc3ccccc3)CC2)c1 | ? | -12.0 | ? | 0.0 | . | .
Cc1ccc(N2C(=O)C3C4C=CC(CNC(=S)N5CCN(c6ccccn6)CC5)(O4)C3C2=O)cc1 (stereo not drawn) | 18.4µM* | -9.2 | 23.1µM* | -0.2 | -27.1% | ?
COc1ccc(C(=O)C2CCCN(C3Cc4ccccc4C3)C2)c(OC)c1 (stereo not drawn) | 10.3µM* | 0.0 | 20.6µM* | -2.1 | -1.6% | -22.7%
Cc1ccccc1OCC(=O)N/N=C/c1cccc2cccnc12 | 20.6µM* | i | ? | -4.1 | 14.1µM* | 11.2µM*
Oc1cccc(NC(=S)N=Nc2c(O)[nH]c3ccc(Br)cc23)c1 | ? | -5.5 | ? | -7.4 | -7.5% | -40.5%
COC(=O)c1sccc1S(=O)(=O)N(CC(=O)Nc1ccc(C)cc1)c1ccccc1 | 20.6µM* | . | ? | -0.2 | . | .
CCCN(CC1CCCO1)C(=O)CCc1nnc(CCc2ccc(OC)cc2)o1 (stereo not drawn) | ? | 7.1 | 23.1µM* | -12.3 | -13.0% | 2.4%
CCOC(=O)c1cnc2c(C)cccc2c1Nc1ccc(OC(C)C)cc1 | 23.1µM* | . | ? | 1.8 | . | .
O=C1c2cc([N+](=O)[O-])cc3cc([N+](=O)[O-])cc(c23)C(=O)N1c1ccccn1 | 18.4µM* | -99.7* | 20.6µM* | 20.7 | -100.8% | ?
CCCc1ccc(-c2cc(C(=O)O)c3ccccc3n2)cc1 | . | . | . | 11.8 | . | .
O=C(O)C(c1c[nH]c2ccc(Cl)cc12)N1CCN(Cc2ccccn2)CC1 (stereo not drawn) | . | . | . | -0.8 | . | .
COc1cccc(N2CCN(CC(=O)NC3=Nc4ccccc4N=C(C)C3c3ccccc3)CC2)c1 (stereo not drawn) | ? | . | ? | 2.9 | -11.0% | 23.2%
COc1ccc(C(=O)/C=C/c2ccc(C)cc2)cc1OC | . | . | . | -6.1 | . | .
C=CCOC(=O)c1[nH]c2c(c1C)C(=O)CC(c1cc(OC)c(OC)c(OC)c1)C2 (stereo not drawn) | 7.31µM* | ? | 20.6µM* | -1.2 | ? | ?
O=C(O)C(c1c[nH]c2ccc(Cl)cc12)N1CCN(CCNc2cc(=O)oc3ccccc23)CC1 (stereo not drawn) | . | . | . | -4.6 | . | .
CC1(C)CC(=O)C2=C(C1)OC1=C(C(=O)CC(C)(C)C1)C2c1ccccc1 | -15.7% | -9.7 | -19.4% | -0.9 | -2.5% | 0.0%
C/C(=N\NC(=O)c1cc(-c2cccc(OC(C)C)c2)nc2ccccc12)c1cccnc1 | ? | -2.8 | 10.3µM* | 0.3 | ? | -127.9%
O=C(CNC(=O)c1ccc(F)cc1)N/N=C/c1cc(Br)ccc1OCc1ccccc1 | ? | ? | ? | -0.3 | -5.5% | 22.3%
COc1ccc(Cl)cc1NC(=O)CN(c1cccc(C)c1C)S(=O)(=O)c1ccccc1 | 23.1µM* | . | 23.1µM* | 0.4 | . | .
COc1cc(C(=O)OCC(=O)c2ccc(F)cc2F)cc(Cl)c1O | . | . | . | 9.5 | . | .
O=[N+]([O-])c1cc(Br)c(O)c(/C=N/Nc2nnnn2-c2cccc3ccccc23)c1 | -4.5% | 20.7 | -16.5% | -36.8* | 6.31µM* | 3.16µM*
COc1ccccc1NC(=O)CN(C)S(=O)(=O)c1cccc2cccnc12 | 18.4µM* | -19.0 | 35.5% | -3.8 | -11.3% | -30.1%
Cc1ccc(O)c(-c2cc(C(=O)Nc3ccc(S(=O)(=O)N4CC(C)OC(C)C4)cc3)[nH]n2)c1 (stereo not drawn) | 23.1µM* | -74.4* | 25.9µM* | -5.4 | ? | ?
Cc1cc(C)c2c(=O)cc(C(=O)Nc3ccc(S(N)(=O)=O)cc3)oc2c1 | . | . | . | -4.5 | . | .
CC(C(=O)N1CCNC1=O)N(C)Cc1ccc(Cl)c(Cl)c1 (stereo not drawn) | . | . | . | 12.1 | . | .
SMILES | TDP1 cell noCPT | IL-1B inflam inh | TDP1 cell CPT | LDHA inh | Gal4-VP16 FLuc | RORg inh
Cc1cccc(NC(=O)C(C)OC(=O)C2=CN3CCS(=O)(=O)N=C3C=C2)c1 (stereo not drawn) | . | . | . | -5.9 | . | .
COc1ccccc1CNC(=O)CSc1ncc(C(=O)Nc2ccccc2)c(=O)n1C | 14.6µM* | 27.1 | 16.4µM* | -4.1 | . | .
O=C(CSCC(=O)N1CCCCC1)Nc1nc(-c2ccccc2)c(-c2ccccc2)s1 | 16.4µM* | 22.4 | 18.4µM* | 1.2 | 0.3% | 2.0%
CCc1nnc2sc(-c3ccc(C)c(NC(=O)c4ccc(Br)o4)c3)nn12 | . | . | . | -7.4 | . | .
O=C(Cc1ccccc1)n1nc(-c2ccco2)nc1SCc1ccccc1 | ? | ? | ? | 4.0 | 16.1% | ?
CCn1c(SCC(=O)NC(C)(C)C)nnc1-c1ccncc1 | 9.3% | 2.8 | -2.4% | -3.0 | -6.3% | -1.4%
O=C(CCCCn1c(=O)c2ccccc2n(Cc2cccc(F)c2)c1=O)NCc1ccc2c(c1)OCO2 | 23.1µM* | . | ? | -6.9 | . | .
O=C(CNC(=O)C1CCCCC1)Nc1cc(Cl)ccc1Cl | -23.8% | 89.5 | -6.0% | -3.4 | -3.9% | 10.6%
CN1CCc2c(c3cnc4cc(Cl)ccc4c3n2C)C1 | ? | . | ? | 3.0 | . | .
O=C(Cn1c(=O)c2c(ncn2C2CCCC2)n(Cc2ccccc2)c1=O)N1CCOCC1 | . | . | . | 3.4 | . | .
Cc1nc2ccc(NC(=O)Cc3ccsc3)cc2s1 | 13µM* | 9.7 | 16.4µM* | -4.4 | 10.2% | 8.7%
CC1Nc2ncnc(N3CCN(c4ccccc4)CC3)c2N(Cc2ccc(Br)cc2)C1=O (stereo not drawn) | 20.6µM* | ? | ? | 0.4 | . | .
O=C(O)C12C3CCC(O3)C1(C(=O)O)C1CCC2O1 (stereo not drawn) | -3.2% | 16.8 | -5.3% | 3.9 | . | .
CCCCSc1nc2sc3c(c2c(=O)n1-c1ccc(C)cc1)CCN(C)C3 | 14.6µM* | ? | 16.4µM* | 1.9 | 2.2% | ?
Cc1oc(-c2ccccc2F)nc1CSCC(=O)N1CCN(c2ccccc2)CC1 | 9.2µM* | . | 20.6µM* | -1.1 | . | .
Cc1c(Cl)cccc1NC(=O)COc1ncnc2ccccc12 | . | . | . | -3.4 | . | .
O=S(=O)(c1ccc(C(F)(F)F)cc1)N1CCN(CCOc2ccccc2)CC1 | -16.3% | -17.0 | -14.3% | -2.2 | . | .
Cc1ccc(C(=O)N(Cc2ccncc2)C2CC2)s1 | . | . | . | 7.2 | . | .
Cc1cc(C)c2c(=O)cc(C(=O)N(Cc3ccco3)C3CCS(=O)(=O)C3)oc2c1 (stereo not drawn) | . | . | . | 2.9 | . | .
COc1cccc(Oc2nc(N)ncc2[N+](=O)[O-])c1 | -17.7% | -73.1* | -18.9% | -6.0 | -0.8% | -26.5%
COc1ccc(S(=O)(=O)N2CC3CCCN3c3cc(C(F)(F)F)ccc32)cc1 (stereo not drawn) | ? | -10.5 | 20.6µM* | 2.4 | -11.7% | -1.0%
CCC(C)C(=O)N1c2ccccc2C(=C2SC(C(=O)OC)=C(C(=O)OC)S2)C(=S)C1(C)C (stereo not drawn) | 12.6µM* | -59.1* | 11.2µM* | -0.2 | -17.4% | -9.5%
Cn1c(=O)n(C)c2cc(S(=O)(=O)Nc3ccccc3)ccc21 | ? | -15.4 | -15.8% | -5.9 | 3.6% | 73.5%
Oc1ccc(/C=N/NC(=S)NC2CC3CCC2C3)cc1 (stereo not drawn) | ? | -66.1* | ? | 0.1 | 11.2µM* | 2.51µM*
